Holding throughout (assay): NCI-60 one-dose screen, 48 h (100 = growth as untreated, 0 = no growth, -100 = all killed)
Details in all cases: 10 µM unless noted

Assay [1] has as its system SR leukemia.
Assay [2] deals with RPMI-8226 leukemia.
In assay [3] the test system is OVCAR-8 ovarian.
Assay [4] relates to OVCAR-5 ovarian.
In assay [5] the test system is OVCAR-4 ovarian.
The subject of assay [6] is SK-OV-3 ovarian.
The subject of assay [7] is OVCAR-3 ovarian.
Assay [8] deals with HS 578T breast.
Assay [9] deals with NCI/ADR-RES ovarian.
Assay [10] concerns IGROV1 ovarian.

Structures are written as SMILES. This is part of a sample that, as a whole, favours compounds with a hit. Of some 83,000 tested, about 20% had one in any assay.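 The endpoint reported here, percent growth, reads 100 for growth as untreated, 0 for no net growth and -100 for all cells dead.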 A number with no mark means an inactive call. Active and inactive are the calls of the source. The calls were made as follows: active = growth percent below 10; inactive = the rest.

`N#Cc1nc2c(S(=O)(=O)c3ccccc3)c(N)n(Cc3cccnc3)c2nc1C#N`: the growth was 36.1% in assay [1]; 99.2% in assay [2]; 70.9% in assay [3]; 96.5% in assay [4]; 92.4% in assay [5]; 76.9% in assay [6]. Moreover, the figures for the growth in [7], in assay [8] and in assay [9] were 73.4%, 59.5% and 94.6%, respectively.

For the compound `COc1cc2c(c(OC)c1OC)C(=O)CC(c1cccc(NC(=O)c3ccccc3Br)c1)O2` (stereo unspecified), the growth in assay [1] is 68.4%; in assay [2] it was 58.2%; in assay [3] it was 80.1%; in [4], 117%; in assay [5] it was 90%; in assay [6] it was 108%. The growth in [10] is 102%; in assay [7], 96.4%; in [8], 79.5%; in assay [9], 91.3%.

Regarding `N=C(N)c1ccc(-c2ccc(-c3ccc(Cl)cc3)o2)o1`, the growth in assay [1] was -28.8% (active); in assay [2], -6.54% (active); in [3], -55.4% (active); in [4] it was 3.3% (active); in assay [5], 46.2%; in [6] it was 81.2%. Also, the growth was 37.7% in assay [10], -86.1% (active) in assay [7], 78.6% in [8] and -50.6% (active) in [9].

`O=C1/C(=C/c2ccccc2)CN(C(=O)c2cccnc2)C/C1=C\c1ccccc1`: the growth is 4.69% (active) in [1]; -19.6% (active) in assay [2]; 12.4% in assay [3]; 10.8% in assay [4]; 43.8% in assay [5]; 40.2% in assay [6]. In addition, the growth was -16.2% (active) in assay [7], 21.4% in [8] and 18.7% in assay [9].

For `O=C(CSc1nc2ccc([N+](=O)[O-])cc2[nH]1)Nc1ccc(Br)cc1`, the growth in assay [1] was 22.9%; in [2], 6.95% (active); in assay [3] it was 52.5%; in assay [4] it was 85.7%; in assay [5], 34.4%; in assay [6], 44.7%. In addition, the figures for the growth in assay [7], in [8] and in assay [9] were 39.3%, 78.7% and 59.3%, respectively.

For `O=c1[nH]c(-c2ccc(Cl)cc2)cn1-c1ccc(-n2cc(-c3ccc(Cl)cc3)[nH]c2=O)cc1`, the growth was 98% in [1]; 123% in assay [2]; 92% in [3]; 104% in assay [4]; 98.5% in assay [5]; 97.5% in assay [6]. For the same compound, the values for the growth in [7], in assay [8] and in assay [9] were 109%, 102% and 108%, respectively.

`COc1cc(C2=NN(C(C)=O)C(c3ccc(N(C)C)cc3)C2)cc(OC)c1OC` (stereo unspecified): the growth in assay [1] is 83.9%; in assay [2] it was 99.1%; in assay [3] it was 95.3%; in assay [4], 82.3%; in assay [5] it was 96.7%; in [6], 110%. In addition, the growth was 124% in [7], 84.7% in assay [8] and 99.2% in assay [9].

For the compound `COc1ccccc1-n1c(-c2cc(O)ccc2C)cn2c3c(=O)[nH]c(=O)n(C)c3nc12`, the growth in [1] is 86.2%; in [2], 90.7%; in [3], 66.5%; in [4], 95.3%; in [5], 98.2%; in [6] it was 47.4%. The results for the growth in [7], in [8] and in assay [9] were 65.3%, 20.4% and 101%, respectively.

As for `Cc1nc2ccccc2c(/C=C/c2ccc(C(F)(F)F)cc2)c1C(=O)/C=C/c1ccccc1`, the growth is 8.57% (active) in [1]; -17.8% (active) in assay [2]; -13% (active) in assay [3]; -75.7% (active) in assay [4]; -1.62% (active) in assay [5]; 48.2% in assay [6]. Besides, the growth in [10] was -37.3% (active); in assay [7], -62.7% (active); in [8], -0.739% (active); in assay [9] it was -33.8% (active).

`Cc1c2cc[nH]c(=O)c2c(C)c2c1[nH]c1ccc(OC(=O)c3ccccc3)cc12`: the growth in assay [1] was 4.29% (active); in assay [2], 40.2%; in assay [3] it was 28.4%; in assay [4], 53.1%; in assay [5] it was 62.5%; in assay [6], 8.11% (active). The growth in assay [7] was 44.3%; in [8] it was 19.3%; in assay [9] it was 27.7%.

With `CC[C@H](Nc1nc(N)nc(C)c1C#N)c1nc2cccc(NCCCCCC(=O)NO)c2c(=O)n1-c1ccccc1`, the growth is 67.9% in assay [1]; 62% in [2]; 68.5% in assay [3]; 44.2% in [4]; 76.1% in assay [5]; 53.1% in [6]. The growth in assay [7] was 40.8%; in assay [8] it was 13.2%; in [9] it was 96.2%.

With `CC/C=C\C/C=C/C=C1/C(=O)C=C[C@@H]1C/C=C\CCCC(=O)OC`, the growth in assay [1] is 5.21% (active); in assay [2], 1.81% (active); in assay [3], 13.2%; in assay [4], 63.8%; in [5], 85.4%; in [6], 110%. Also, the growth is 11.1% in assay [7], 11.9% in assay [8] and 73.5% in [9].

Take `COc1cc2c3c(n(CCCCNCCCn4c5c(c6cc(OC)c(OC)cc6c4=O)C(=O)c4cc6c(cc4-5)OCO6)c(=O)c2cc1OC)-c1cc2c(cc1C3=O)OCO2`: the growth is 66.6% in assay [1]; 105% in [2]; 101% in assay [3]; 98.6% in assay [4]; 102% in assay [5]; 96.3% in assay [6]. For the same compound, the growth was 95% in assay [10], 98.7% in assay [7], 104% in assay [8] and 98.6% in assay [9].

`O=C1/C(=C/c2ccc(C(F)(F)F)cc2)COc2ccc(O)c(O)c21`: the growth in assay [1] is 3.77% (active); in [2], -13.8% (active); in [3] it was 9.3% (active); in assay [4], -34.1% (active); in assay [5] it was 24.8%; in assay [6] it was 81.6%. The growth is -84.6% (active) in assay [7], 10.4% in [8] and -11.6% (active) in [9].

Regarding `CCN(CC)CCNC(=O)c1ccc(-c2nc3ccc4[nH]ncc4c3c3c2CCCC3)cc1`, the growth in assay [1] was 6.02% (active); in [2], 52.1%; in [3], 59%; in [4], 87.3%; in assay [5], 76.1%; in [6] it was 44.1%. Also, the growth in assay [7] was 78.4%; in assay [8], 41.6%; in assay [9] it was 70.9%.

Consider `CCOC(=O)c1c2c(n3c1NCC3)-c1ccccc1C2=O`, for which the growth in assay [1] is 100%; in assay [2] it was 105%; in assay [3], 99.4%; in assay [4], 89.4%; in assay [5] it was 99.7%; in assay [6], 104%. Also, the growth in assay [7] was 92.1%; in assay [8], 106%; in [9], 102%.

As for `CCN(CC)c1ccc(N2C(=O)/C(=C/c3cccs3)SC2=S)cc1`, the growth was 95.4% in assay [1]; 97% in [2]; 99.6% in [3]; 95.4% in [4]; 81.9% in assay [5]; 113% in [6]. The growth in [7] is 101%; in assay [8], 103%; in assay [9], 96.6%.

As for `CC(C)c1ccc(NC(=O)Nc2ccc(NC(=O)c3ccccc3N)cc2)cc1`, the growth in assay [1] is 17.9%; in [2], -0.137% (active); in assay [3], 61.5%; in [4], 60.5%; in [5], 59.4%; in [6], 46.8%. For the same compound, the growth in assay [10] is 72.6%; in assay [7] it was 49%; in assay [8] it was -3.9% (active); in assay [9], 89.5%.

Consider `Cc1ccc2[nH]c(-c3ccc(S(C)(=O)=O)cc3)c(/C=N/N=C(N)N)c2c1`, for which the growth in [1] was 24.4%; in assay [2] it was 39.2%; in assay [3], 58.4%; in assay [4] it was 101%; in assay [5], 90.7%; in assay [6], 57.7%. Besides, the results for the growth in assay [7], in [8] and in [9] were 27.6%, 50.5% and 49.4%, respectively.

For the compound `COc1ccc2c(c1)c(-c1ccc(-c3cn(C)c4ccc(OC)cc34)[nH]1)cn2C`, the growth in assay [1] was -10.7% (active); in assay [2] it was 2.15% (active); in assay [3], 7.19% (active); in assay [4] it was 30.9%; in assay [5], -40.3% (active); in [6] it was 50.9%. Further, the growth in [7] was -42% (active); in assay [8], -13% (active); in assay [9], 3.06% (active).

For the compound `Cc1[nH]c(C(=O)Nc2cccc(OC3CCNCC3)c2)c(Cl)c1Cl`, the growth in assay [1] was 13.6%; in [2], 43.2%; in assay [3], 94.2%; in assay [4], 95.4%; in assay [5], 98.6%; in [6] it was 96.5%. In addition, the growth in assay [7] is 82.4%; in assay [8], 56.6%.

`Cc1ccccc1CNc1c2ccccc2nc2ccccc12`: the growth was 2.71% (active) in assay [1]; -8.88% (active) in [2]; 21% in [3]; 36.7% in [4]; 32.9% in [5]; 40.8% in assay [6]. The growth in assay [7] is 31.3%; in assay [8] it was 35.7%; in assay [9], 24.9%.

`CN(C)c1ccc(C(=NO)c2ccc(N(C)C)cc2)cc1`: the growth in assay [1] was 12.7%; in assay [2], 49.5%; in assay [3], 39.4%; in [4], 81.4%; in assay [5] it was 71.3%; in assay [6] it was 57.7%. The results for the growth in assay [7], in assay [8] and in assay [9] were -15.1% (active), 51.1% and 13.4%, respectively.

As for `O=C1OCC2=C1C(c1cccc(C(F)(F)F)c1)c1cc3c(cc1N2CCO)OCO3` (stereo unspecified), the growth in assay [1] is 15.7%; in assay [2] it was 21%; in assay [3] it was 23.3%; in assay [4], 55%; in [5], 58.1%; in [7] it was -5.02% (active). Also, the growth in assay [8] was 31.4%; in assay [9] it was 25%.

`COc1ccc(-c2oc(=O)ccc2-c2cc(OC)c(OC)c(OC)c2)cc1O`: the growth is 8.87% (active) in assay [1]; 14.6% in assay [2]; 23.1% in assay [3]; 35.7% in assay [4]; 47.6% in [5]; 29.8% in assay [10]. The growth was -59.3% (active) in assay [7], -7.79% (active) in assay [8] and 29.1% in assay [9].

Consider `O=C(CCCCCCCCC(=O)N/N=C\c1cc(Cl)ccc1O)N/N=C\c1cc(Cl)ccc1O`, for which the growth was 14.1% in assay [1]; 31.9% in assay [2]; 25.9% in assay [3]; 62% in assay [4]; 23% in assay [5]; 30.2% in [10]. Moreover, the results for the growth in assay [7] and in assay [8] were 31.4% and 66.3%, respectively.

These data come from PubChem BioAssay (NCI).
